Tested on: VDR:RXRa (NR concentration 270 nM, RXRa partner concentration 90 nM)
Assay: PBM binding z-score (relative to random genomic background probes); higher = stronger binding; sequences stand for … in GC…GCGATTGACAGCGTAGAATGAAGG
Procedure: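 Protein-binding microarray (Agilent 4x180K custom design, double-stranded 60-nt probes: 5' GC cap, 34-nt variable region, 24-nt constant primer region; full probe sequence given). Purified or IVT nuclear receptor:RXRα heterodimers (3:1 NR:RXRα, mostly 270:90 nM) or homodimers were incubated for 1 h in PBS with 2% milk and no ligand, then detected with Alexa488 antibodies. Fluorescence from o1-orientation probes (~5 replicates averaged) was converted to z-scores against 500 random hg19 background probes. Variable regions are seed direct-repeat (DR0–DR5) sites, all their single-nucleotide variants and half-site ablations.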

Question: With AGAACGAGGGCAATGAGGTGATAGCACGGGTGGC as the sequence, how does the PBM binding z-score read?
Answer: 3.78

Question: ATCTCTAAGTAACCAAGTTCAGTGAATGCCGAAC was tested. Which PBM binding z-score did it give?
Answer: 2

Question: For AGAACGAGGCCACGCTGAGTTGATAGCAGAGTAG, which PBM binding z-score is on record?
Answer: 0.045

Question: How did the PBM binding z-score turn out when GCTTACGGGTCAACGGTTATAGCATGAATAGAAT was run?
Answer: 3.88

Question: How did the PBM binding z-score turn out when CCTTACGGGTCACGCCAGGTTATAGCATCGGAGT was run?
Answer: 5.36

Question: How did the PBM binding z-score turn out when CGTCCAAGGACATAGGAGGTCAGTGAAGACAGAT was run?
Answer: 2.2

Question: With ACTCGGAGGACAAAGATCAGAGCTACGCCAGTGA as the sequence, how does the PBM binding z-score read?
Answer: -0.289

Question: For ATATCTAGGTTATCGGGTCATTCAGTTTGCGCAT, which PBM binding z-score is on record?
Answer: 5.12

Question: For GCATATAGGTAATACAAGATGAAAGTCCGATTGT, which PBM binding z-score is on record?
Answer: -0.0142

Question: With GCAGACTGGTGAAACGCAGGTAACTCAGGGTGGC as the sequence, how does the PBM binding z-score read?
Answer: -0.985

Question: For CAAACTAGGTCACGAAAGGTCAAAGTAGAATGAC, which PBM binding z-score is on record?
Answer: 6.69

Question: How did the PBM binding z-score turn out when TCTGCTAGGTCAACGATGGTCGGCTAATCTGCTA was run?
Answer: 1.42

Question: For ATCTCTAGGTAACCATGTTCAGTGAATGCCGAAC, which PBM binding z-score is on record?
Answer: 0.463

Question: For TCTGCTAGGTCAAAGATGGTCAGCTAATCTGCTA, which PBM binding z-score is on record?
Answer: 1.68

Question: How did the PBM binding z-score turn out when CAAACTAGGTCTCGAAAGGTCAAAGTCGAATGAC was run?
Answer: 4.71

Question: For TCTTGTAGATCAATAGCGGTTAAGAAAGTGCGCT, which PBM binding z-score is on record?
Answer: 0.46

Question: Which PBM binding z-score does the source give for CCTGCTAGGTCATTGTCAGCTAATCTACAGTATG here?
Answer: 1.66

Question: For TCTGCCAGGTCAGTTGGTCAGCTAACGAGCTGCC, which PBM binding z-score is on record?
Answer: 0.52

Question: How did the PBM binding z-score turn out when TGTCAAAGTTCAAATGTAACGTAAGTATCCACAC was run?
Answer: 4.57

Question: With TGACCAAGGTGAAAGGTCGTTGATGCACGCCTTG as the sequence, how does the PBM binding z-score read?
Answer: 2.96

Question: Which PBM binding z-score does the source give for ACAATGAGGTTATACGTAGATCAGGGAAGAAAGT here?
Answer: 1.5

Question: For CCTTACGGGTCACTCCAGGTAATAGCATCGGAGT, which PBM binding z-score is on record?
Answer: 3.08

Question: Which PBM binding z-score does the source give for TCTCAGAGGACACGAAAGGTCAGAGCTCGACATC here?
Answer: 3.62

Question: How did the PBM binding z-score turn out when CCTAGCAGGCCAGGGTCACTCAGGCATTTCGCTT was run?
Answer: 2.22

Question: Which PBM binding z-score does the source give for TCTCGGAGGACACGAAAGGTCAGAGGTCGACATC here?
Answer: 4.52

Question: For GGAATGAGGGCATTCGAGTTGATAGCATGGCGAT, which PBM binding z-score is on record?
Answer: 3.45

Question: TCTATTGGTTGAAGGGCAACCGACGAGTCCGTTT was tested. Which PBM binding z-score did it give?
Answer: 0.889

Question: ACAGACAGGTGATGAAGGTAACTCCGGCTATCAT was tested. Which PBM binding z-score did it give?
Answer: 0.125

Question: How did the PBM binding z-score turn out when CGTCCAAGGTCAATGCTAGGTCAGTCAAAGCATT was run?
Answer: 5.1

Question: CCTAGCAGGTCAATCTGGGTCACTCAAGGCTTGA was tested. Which PBM binding z-score did it give?
Answer: 4.94

Question: For TGTCACAGTTCAAAGGTAACGTAAGTATCCACAC, which PBM binding z-score is on record?
Answer: 3.28

Question: How did the PBM binding z-score turn out when CGAACGAGGGCATGAGTTGATAGAAAATGCCGAT was run?
Answer: 1.29

Question: How did the PBM binding z-score turn out when CGAACTAGGTCATTCACAGGACAGTGAATAGTAA was run?
Answer: 2.53

Question: For CGTCCAAGGTCATAGGAGGTAAGTGAAGACAGAT, which PBM binding z-score is on record?
Answer: 4.61

Question: For TCTGCTAGGTCAACGATAGTCAGCTAATCTGCTA, which PBM binding z-score is on record?
Answer: 1.24

Question: Which PBM binding z-score does the source give for AGAATGAGGTTATACGTCGATCAGGGAAGAAAGT here?
Answer: 1.29

Question: Which PBM binding z-score does the source give for CGTCCTAGGTCAGCAGGTCAGTGAAAGCGACGTG here?
Answer: 2.07

Question: ATACCAAGGTGATCGTGAGGTCCTTGATACTAAC was tested. Which PBM binding z-score did it give?
Answer: 0.32

Question: TGTCAAAGTTCAAAGGTAACGGAAGTATCCACAC was tested. Which PBM binding z-score did it give?
Answer: 5.14

Question: With CAAACTAGGTCAGAGGTCAAAGTCGAGCCAACCA as the sequence, how does the PBM binding z-score read?
Answer: 6.04

Reference: the supplement of paper PMC6555819
